Laboratory results published in the supplement of paper PMC10849652.
Of roughly 7,900 targets only a part is listed; those with a hit were picked by preference. About 0.6% of all pairs of compound and target were hits.

Legend:
Assay in all cases: log2 fold change, soluble protein after heating vs DMSO (PISA); higher = thermal stabilisation; K562 cells, 10 uM, 30 min; active = over 0.2 and 3.5 SD of the protein, either way, in both replicates (recomputed)
[1] = compound: C1=CC=C(C=C1)[C@H](COC2=CC3=C(C=C2)NC(=O)N3)NC(=O)C4=CC=CN(C4=O)CC5=CC(=C(C=C5)F)F
Method in brief: (§1)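 K562 cells at 2×10^6 cells/mL were treated for 30 min with 10 μM compound, and aliquots were heated for 3 min over 48°C-58°C before pooling. Extraction used PBS with 0.5% NP-40 at 4°C, and soluble protein was the supernatant after 21,000xg for 90 min, measured by TMTpro 16plex LC-MS/MS with channel sums equalised. Thermal stability values, relative to control samples and from duplicates, are log2 fold changes.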

[2] = compound: CC1=C(SC2=C1C(=N[C@H](C3=NN=C(N32)C)CC(=O)N)C4=CC=C(C=C4)Cl)C
Method in brief: as §1

[3] = compound: CC1=C2C(=CC=C1)N=C(N(C2=O)C3=CC=CC=C3C)CN4C=NC5=C(N=CN=C54)N
Method in brief: as §1

[4] = compound: Cc1sc2c(c1C)C(c1ccc(Cl)cc1)=N[C@@H](CC(=O)OC(C)(C)C)c1nnc(C)n1-2
Method in brief: as §1

[5] = compound: c1ccc([C@@H]2C[C@H]2NC2CCNCC2)cc1
Method in brief: as §1

Measured: log2 fold change

HP1BP3 (UniProt Q5SSJ5)
Chain of UniProt Q5SSJ5 (Q5SSJ5 whole entry, looked up): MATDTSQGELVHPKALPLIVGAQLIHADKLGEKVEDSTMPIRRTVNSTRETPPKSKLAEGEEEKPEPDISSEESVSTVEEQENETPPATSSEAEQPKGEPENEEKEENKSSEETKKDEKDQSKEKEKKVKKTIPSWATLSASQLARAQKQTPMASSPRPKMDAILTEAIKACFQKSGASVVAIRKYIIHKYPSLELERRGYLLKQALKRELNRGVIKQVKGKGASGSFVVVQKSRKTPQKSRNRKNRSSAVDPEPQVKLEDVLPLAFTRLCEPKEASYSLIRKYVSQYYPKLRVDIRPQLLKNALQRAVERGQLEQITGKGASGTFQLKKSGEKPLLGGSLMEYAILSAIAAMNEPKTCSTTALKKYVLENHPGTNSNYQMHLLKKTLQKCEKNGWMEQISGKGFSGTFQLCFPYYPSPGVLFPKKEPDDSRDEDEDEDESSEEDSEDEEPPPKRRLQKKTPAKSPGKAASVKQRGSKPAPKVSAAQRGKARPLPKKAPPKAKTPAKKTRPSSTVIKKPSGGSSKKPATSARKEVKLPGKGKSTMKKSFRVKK
inactive: [1] 0.015 | [2] -0.04 | [3] 0.087 | [4] 0.142 | [5] 0.011

FANCD2 isoform 1 (UniProt Q9BXW9)
inactive: [1] -0.018 | [2] 0.068 | [3] 0.159 | [4] -0.041 | [5] -0.009

IFI30 (UniProt P13284)
inactive: [1] -0.066 | [2] 0.01 | [3] -0.06 | [4] 0.004 | [5] 0.048

GNG5 (UniProt P63218)
Chain of UniProt P63218 (P63218 whole entry, looked up): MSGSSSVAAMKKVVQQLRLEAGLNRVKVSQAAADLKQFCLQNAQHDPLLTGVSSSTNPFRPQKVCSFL
inactive: [1] 0.044 | [2] 0.063 | [3] 0.012 | [4] -0.064 | [5] 0.018

GLIPR2 (UniProt Q9H4G4)
Chain of UniProt Q9H4G4 (Q9H4G4 whole entry, looked up): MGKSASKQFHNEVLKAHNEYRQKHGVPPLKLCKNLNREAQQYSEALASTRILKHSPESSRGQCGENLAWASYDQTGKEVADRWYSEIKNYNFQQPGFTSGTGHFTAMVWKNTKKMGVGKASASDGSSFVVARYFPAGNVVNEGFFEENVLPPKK
inactive: [1] -0.092 | [2] -0.091 | [3] -0.009 | [4] 0.028 | [5] -0.017

GTF3C5 isoform 3 (UniProt Q9Y5Q8)
Chain of UniProt Q9Y5Q8 (Q9Y5Q8 whole entry, looked up): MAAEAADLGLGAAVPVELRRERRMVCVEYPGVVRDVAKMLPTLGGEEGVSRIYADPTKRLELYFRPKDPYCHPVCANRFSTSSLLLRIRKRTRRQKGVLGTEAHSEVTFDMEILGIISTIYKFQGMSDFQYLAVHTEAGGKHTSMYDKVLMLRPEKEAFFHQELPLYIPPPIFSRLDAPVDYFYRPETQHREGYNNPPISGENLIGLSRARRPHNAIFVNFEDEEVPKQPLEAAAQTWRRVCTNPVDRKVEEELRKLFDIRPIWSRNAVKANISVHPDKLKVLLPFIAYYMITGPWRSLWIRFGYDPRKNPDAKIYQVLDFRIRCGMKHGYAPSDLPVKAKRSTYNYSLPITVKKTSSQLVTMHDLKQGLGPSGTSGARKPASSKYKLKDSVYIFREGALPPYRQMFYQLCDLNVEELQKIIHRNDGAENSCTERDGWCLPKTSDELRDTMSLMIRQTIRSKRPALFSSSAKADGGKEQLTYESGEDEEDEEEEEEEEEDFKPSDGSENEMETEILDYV
inactive: [1] -0.097 | [2] -0.082 | [3] 0.103 | [4] 0.049 | [5] -0.159

GOLGA8R (UniProt I6L899)
Chain of UniProt I6L899 (I6L899 whole entry, looked up): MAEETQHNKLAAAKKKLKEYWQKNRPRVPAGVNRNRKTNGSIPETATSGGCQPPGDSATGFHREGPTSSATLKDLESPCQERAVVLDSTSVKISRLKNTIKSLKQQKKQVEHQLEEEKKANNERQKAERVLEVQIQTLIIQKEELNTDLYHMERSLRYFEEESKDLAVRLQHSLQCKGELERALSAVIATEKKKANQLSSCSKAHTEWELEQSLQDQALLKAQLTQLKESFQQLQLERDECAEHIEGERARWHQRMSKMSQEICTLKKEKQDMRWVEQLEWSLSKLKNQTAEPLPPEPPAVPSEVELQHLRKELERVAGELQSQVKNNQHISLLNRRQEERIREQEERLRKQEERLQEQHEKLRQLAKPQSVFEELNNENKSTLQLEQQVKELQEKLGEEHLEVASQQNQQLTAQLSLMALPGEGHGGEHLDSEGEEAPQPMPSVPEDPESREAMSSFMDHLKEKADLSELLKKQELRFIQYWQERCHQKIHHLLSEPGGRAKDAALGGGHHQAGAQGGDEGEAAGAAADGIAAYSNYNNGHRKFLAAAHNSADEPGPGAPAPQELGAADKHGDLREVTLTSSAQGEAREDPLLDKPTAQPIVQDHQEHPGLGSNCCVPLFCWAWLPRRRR
inactive: [1] 0.106 | [2] 0.211 | [3] 0.326 | [4] 0.043 | [5] -0.003

H3-3A (UniProt P84243)
inactive: [1] -0.004 | [2] 0.053 | [3] 0.154 | [4] -0.058 | [5] -0.102

GDE1 (UniProt Q9NZC3)
inactive: [1] -0.019 | [2] 0.037 | [3] 0.025 | [4] -0.078 | [5] -0.055

HBZ (UniProt P02008)
Chain of UniProt P02008 (P02008 whole entry, looked up): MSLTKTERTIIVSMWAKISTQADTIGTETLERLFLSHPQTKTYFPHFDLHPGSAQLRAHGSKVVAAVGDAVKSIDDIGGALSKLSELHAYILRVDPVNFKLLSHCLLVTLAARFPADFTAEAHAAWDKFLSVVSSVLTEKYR
inactive: [1] 0.047 | [2] 0.191 | [3] 0.091 | [4] -0.132 | [5] -0.009

FERMT3 (UniProt Q86UX7)
inactive: [1] -0.026 | [2] 0.066 | [3] 0.053 | [4] -0.018 | [5] -0.019

FUCA1 (UniProt P04066)
Chain of UniProt P04066 (P04066 whole entry, looked up): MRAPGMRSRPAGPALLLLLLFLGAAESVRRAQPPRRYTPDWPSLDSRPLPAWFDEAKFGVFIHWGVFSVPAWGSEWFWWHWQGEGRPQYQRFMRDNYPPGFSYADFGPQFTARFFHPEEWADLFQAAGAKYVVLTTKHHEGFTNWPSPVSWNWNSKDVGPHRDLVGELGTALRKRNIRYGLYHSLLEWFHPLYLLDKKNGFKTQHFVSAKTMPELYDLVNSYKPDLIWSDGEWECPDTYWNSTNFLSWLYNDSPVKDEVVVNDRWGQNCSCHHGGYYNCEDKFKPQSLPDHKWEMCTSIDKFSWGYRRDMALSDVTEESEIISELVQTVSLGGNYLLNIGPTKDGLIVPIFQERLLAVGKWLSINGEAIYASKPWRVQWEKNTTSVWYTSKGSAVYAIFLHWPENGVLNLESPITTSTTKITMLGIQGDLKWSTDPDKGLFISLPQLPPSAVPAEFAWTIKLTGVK
inactive: [1] -0.001 | [2] 0.058 | [3] 0.03 | [4] 0.018 | [5] 0.053

HRAS (UniProt P01112)
inactive: [1] 0.015 | [2] 0.116 | [3] -0.03 | [4] 0.016 | [5] 0.138

GSTM4 (UniProt Q03013)
inactive: [1] 0.064 | [2] 0.063 | [3] -0.114 | [4] -0.027 | [5] 0.03

GUK1 isoform 2 (UniProt Q16774)
inactive: [1] -0.042 | [2] 0.003 | [3] 0.084 | [4] -0.021 | [5] 0.031

FUNDC1 (UniProt Q8IVP5)
inactive: [1] 0.052

GALNT1 (UniProt Q10472)
Chain of UniProt Q10472 (Q10472 whole entry, looked up): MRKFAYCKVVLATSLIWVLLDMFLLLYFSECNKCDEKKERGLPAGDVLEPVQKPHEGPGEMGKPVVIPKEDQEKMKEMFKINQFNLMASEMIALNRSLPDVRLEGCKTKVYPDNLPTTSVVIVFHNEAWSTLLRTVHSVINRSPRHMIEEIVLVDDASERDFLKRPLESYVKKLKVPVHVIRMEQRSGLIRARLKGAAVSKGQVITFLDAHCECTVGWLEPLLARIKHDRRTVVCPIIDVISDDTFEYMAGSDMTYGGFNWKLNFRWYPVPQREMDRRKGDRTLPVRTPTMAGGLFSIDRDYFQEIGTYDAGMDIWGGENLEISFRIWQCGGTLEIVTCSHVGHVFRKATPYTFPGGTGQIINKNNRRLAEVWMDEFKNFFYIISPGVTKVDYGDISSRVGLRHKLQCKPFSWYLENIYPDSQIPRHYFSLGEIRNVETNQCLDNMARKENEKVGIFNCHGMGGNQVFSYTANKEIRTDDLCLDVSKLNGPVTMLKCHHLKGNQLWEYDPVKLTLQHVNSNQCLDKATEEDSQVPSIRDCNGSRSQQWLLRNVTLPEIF
inactive: [1] -0.034 | [2] 0.069 | [3] -0.002 | [4] -0.01 | [5] -0.007

FBXO6 (UniProt Q9NRD1)
Chain of UniProt Q9NRD1 (Q9NRD1 whole entry, looked up): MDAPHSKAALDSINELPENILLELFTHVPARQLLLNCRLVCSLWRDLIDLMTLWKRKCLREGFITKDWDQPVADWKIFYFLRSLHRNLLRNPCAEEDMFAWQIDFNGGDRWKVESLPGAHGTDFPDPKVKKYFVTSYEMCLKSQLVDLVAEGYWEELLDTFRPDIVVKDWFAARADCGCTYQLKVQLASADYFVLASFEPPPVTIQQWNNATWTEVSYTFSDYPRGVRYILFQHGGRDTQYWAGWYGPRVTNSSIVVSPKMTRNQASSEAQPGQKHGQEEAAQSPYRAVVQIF
inactive: [1] 0.013 | [2] 0.087 | [3] 0.041 | [4] -0.041 | [5] -0.032

GBE1 (UniProt Q04446)
Chain of UniProt Q04446 (Q04446 whole entry, looked up): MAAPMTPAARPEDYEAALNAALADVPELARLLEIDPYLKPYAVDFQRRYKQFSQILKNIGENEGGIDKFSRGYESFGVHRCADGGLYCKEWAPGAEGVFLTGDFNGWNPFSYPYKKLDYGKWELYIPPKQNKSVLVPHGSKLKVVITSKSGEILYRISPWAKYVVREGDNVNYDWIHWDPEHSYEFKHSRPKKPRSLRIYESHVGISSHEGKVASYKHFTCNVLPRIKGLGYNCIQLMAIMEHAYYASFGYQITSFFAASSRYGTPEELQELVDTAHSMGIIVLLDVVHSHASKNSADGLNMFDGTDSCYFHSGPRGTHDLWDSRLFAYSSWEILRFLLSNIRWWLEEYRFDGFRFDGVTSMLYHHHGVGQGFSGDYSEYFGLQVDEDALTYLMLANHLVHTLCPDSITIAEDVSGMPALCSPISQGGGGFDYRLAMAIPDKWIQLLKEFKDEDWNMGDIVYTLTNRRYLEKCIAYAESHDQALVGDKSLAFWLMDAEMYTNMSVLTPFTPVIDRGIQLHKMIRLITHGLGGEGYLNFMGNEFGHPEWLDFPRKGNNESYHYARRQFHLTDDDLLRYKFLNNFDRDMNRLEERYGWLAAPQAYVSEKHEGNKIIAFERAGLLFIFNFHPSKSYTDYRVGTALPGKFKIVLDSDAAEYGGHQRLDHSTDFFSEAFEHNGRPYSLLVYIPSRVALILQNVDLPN
inactive: [1] -0.116 | [2] 0.01 | [3] -0.009 | [4] 0.03 | [5] 0.008

H1FX (UniProt Q92522)
Chain of UniProt Q92522 (Q92522 whole entry, looked up): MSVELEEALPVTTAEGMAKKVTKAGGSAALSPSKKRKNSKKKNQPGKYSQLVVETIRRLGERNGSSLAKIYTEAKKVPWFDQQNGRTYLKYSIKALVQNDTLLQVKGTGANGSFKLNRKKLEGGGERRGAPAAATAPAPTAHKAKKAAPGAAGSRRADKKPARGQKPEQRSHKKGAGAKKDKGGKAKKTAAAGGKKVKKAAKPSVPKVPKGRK
inactive: [1] 0.088 | [2] -0.146 | [3] -0.21 | [4] 0.135 | [5] -0.005

IFRD2 isoform 2 (UniProt Q12894)
inactive: [1] -0.013 | [2] -0.091 | [3] -0.055 | [4] 0.063 | [5] 0.061

HEXB (UniProt P07686)
Chain of UniProt P07686 (P07686 whole entry, looked up): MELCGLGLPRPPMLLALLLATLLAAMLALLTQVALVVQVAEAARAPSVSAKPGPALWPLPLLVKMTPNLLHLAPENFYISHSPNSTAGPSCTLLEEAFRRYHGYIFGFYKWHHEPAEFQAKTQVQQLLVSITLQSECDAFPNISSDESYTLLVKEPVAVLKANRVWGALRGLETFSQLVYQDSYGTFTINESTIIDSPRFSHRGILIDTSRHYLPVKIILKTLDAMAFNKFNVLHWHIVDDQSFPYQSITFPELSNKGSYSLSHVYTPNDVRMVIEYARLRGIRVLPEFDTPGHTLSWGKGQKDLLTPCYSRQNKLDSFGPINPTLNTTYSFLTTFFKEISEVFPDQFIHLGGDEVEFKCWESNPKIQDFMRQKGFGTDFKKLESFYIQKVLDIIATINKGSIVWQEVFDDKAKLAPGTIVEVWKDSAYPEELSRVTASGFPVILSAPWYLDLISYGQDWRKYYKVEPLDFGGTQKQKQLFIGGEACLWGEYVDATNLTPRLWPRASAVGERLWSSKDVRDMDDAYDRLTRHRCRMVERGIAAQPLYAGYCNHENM
inactive: [1] 0.028 | [2] 0.005 | [3] 0.064 | [4] -0.008 | [5] 0.016

GDI1 (UniProt P31150)
inactive: [1] -0.025 | [2] 0.054 | [3] 0.043 | [4] -0.022 | [5] -0.025

GPD1 (UniProt P21695)
inactive: [1] 0.095 | [2] 0.028 | [3] 0.123 | [4] -0.019 | [5] -0.238

FLNA (UniProt P21333)
inactive: [1] -0.11 | [2] 0.016 | [3] 0.049 | [4] 0.019 | [5] -0.008
